This note sets out measurements from PubChem BioAssay (NCI).

The nature of assay [1]: NCI Yeast Anticancer Drug Screen. Data for the rad50 strain (AID 155).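 Further: 0% = growth of vehicle-only cultures of the same strain.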 As to conditions: S. cerevisiae rad50 strain growth inhibition, active compounds read high; at 50.0 µM unless noted. A digest of the protocol: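 Compounds were tested on a yeast strain with an engineered DNA damage repair alteration; the reported value is growth inhibition normalised to vehicle treatment.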

A short description of assay [2]: NCI Yeast Anticancer Drug Screen. Data for the mec2-1 strain (AID 157). As to conditions: S. cerevisiae mec2-1 strain, active compounds read high; at 50.0 µM unless noted. The essentials: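 Mutant yeast (mec2-1) grown with compound; growth inhibition relative to vehicle control reported.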
The nature of assay [3]: NCI Yeast Anticancer Drug Screen. Data for the sgs1 mgt1 strain (AID 161).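 Further: 0% = growth of cultures given vehicle only.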 As to conditions: S. cerevisiae sgs1 mgt1 strain, active compounds read high; at 50.0 µM unless noted. The essentials: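 Yeast cells carrying a defined DNA-repair defect were exposed to test compounds. Growth inhibition was measured relative to vehicle-treated controls.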
Assay [4] is described as follows: NCI Yeast Anticancer Drug Screen. Data for the cln2 rad14 strain (AID 165).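 Further: 0% = growth equal to vehicle treated cultures.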 As to conditions: S. cerevisiae cln2 rad14 strain, active compounds read high; at 50.0 µM unless noted. A digest of the protocol:
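Readout is yeast growth inhibition versus vehicle-treated controls, using a strain with cln2 and rad14 alterations exposed to compound.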

The nature of assay [5]: NCI Yeast Anticancer Drug Screen. Data for the bub3 strain (AID 167). As to conditions: S. cerevisiae bub3 mutant strain, active compounds read high; at 50.0 µM unless noted. A digest of the protocol: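 Growth of a checkpoint-deficient yeast mutant is measured after compound exposure. Values represent inhibition relative to vehicle.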
Assay [6] in a line: NCI Yeast Anticancer Drug Screen. Data for the mlh1 rad18 strain (AID 175). As to conditions: S. cerevisiae mlh1 rad18 strain growth inhibition, active compounds read high; at 50.0 µM unless noted. The essentials: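 Genetically defined yeast (DNA repair-deficient) exposed to compounds; growth inhibition determined relative to vehicle.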

Where “and” joins values, the source holds several entries; their conditions need not be identical. Equal values may be shown once. About 79,000 compounds went through this panel and 15% of them were active in at least one assay; those are over-represented in the sample as a whole. A number with no mark means an inactive call. Calls of active or inactive are those of the source. No stated cut-off is given here; in the data, active means growth inhibition above about 70%; inactive means the rest.

For `COC(=O)Nc1ccc(Cc2ccc(NC(=O)OC)cc2)cc1`, the growth inhibition in assay [1] is 26.1%; in assay [2], 7.35%; in assay [3], 27.5%; in assay [4], 15.7%; in assay [5] it was 33.5%; in assay [6], 29.6%.
For the compound `CN(C)C(Cc1cnc[nH]1)C(=O)N1CCCC1C(N)=O` (stereo not given), the growth inhibition in assay [1] was -22.4%; in assay [2] it was -45.8%; in assay [3], -9.65%; in assay [4], -0.8%; in assay [5], -20.8%; in assay [6], 5.85%.
On to `O=c1ccn(C2OC(COC3CCCCO3)C(OC3CCCCO3)C2OC2CCCCO2)c(=O)n1-c1ccccc1` (stereo not given), for which the growth inhibition in assay [1] was 39.7%; in assay [2], -4.8%; in assay [3], 10.1%; in assay [4] it was -1.4%; in assay [5] it was -2.65%; in assay [6] it was 5.25%.
Take `COc1cc2cnc(-c3ccccc3)c(O)c2cc1OC`: the growth inhibition was 12.3% in assay [1]; -5.25% in assay [2]; 12% in assay [3]; 1.3% in assay [4]; 40.1% in assay [5]; -6.55% in assay [6].
Regarding `O=c1[nH]n(Cc2ccccc2CCl)c2ccc([N+](=O)[O-])cc12`, the growth inhibition in assay [1] was 24.1%; in assay [2] it was 13.3%; in assay [3], -10.8%; in assay [4], 24%; in assay [5], 4.1%; in assay [6] it was 3.7%.
Consider `CCCCCCC(C)OB(OC(C)CCCCCC)OC(C)CCCCCC` (stereo not given), for which the growth inhibition in assay [1] is -27.6%; in assay [2], -49%; in assay [3], -0.8%; in assay [4], 13.8%; in assay [5], -41.4%; in assay [6] it was -0.85%.
For the compound `CCOC(=O)C(CC(C)C)NC(=O)c1ccc(C)c(OCc2ccccc2)c1[N+](=O)[O-]` (stereo not given), the growth inhibition in assay [1] was 17.9%; in assay [2], -8.75%; in assay [3], 37.9%; in assay [4] it was 0.6%; in assay [5] it was 11.6%; in assay [6], -3.9%.
Regarding `CCCCCCC(/C=N/NC(=O)CCCCCCCCC(=O)N/N=C/C(=C/c1ccccc1)CCCCCC)=C\c1ccccc1`, the growth inhibition in assay [1] was 11.4%; in assay [2], 1.85%; in assay [3], -5.95%; in assay [4], -5.05%; in assay [5], -1.45%; in assay [6], 15.9%.
For the compound `CC1(C)CCC(CC(=O)O)(CC(=O)O)CC1`, the growth inhibition in assay [1] was -5.25%; in assay [2], 8.8%; in assay [3] it was -1.7%; in assay [4], -17.3%; in assay [5], -2.9%; in assay [6], 11.4%.
`O=C(CCCC1CCCCC1)OC1CCCCC1`: the growth inhibition in assay [1] was 5.3%; in assay [2], 8.4%; in assay [3] it was 8.7%; in assay [4], -8.05%; in assay [5], -3.9%; in assay [6] it was -1.3%.
In the case of `Cc1ccc(S(=O)(=O)OCC2C3C=CC(C4C=CC43)C2COS(=O)(=O)c2ccc(C)cc2)cc1` (stereo not given), the growth inhibition in assay [1] was -4.25%; in assay [2], -0.65%; in assay [3] it was -10%; in assay [4] it was -25.3%; in assay [5], 11.8%; in assay [6], -0.4%.
Regarding `Cc1ccc(C)n1-n1c(Cc2ccc(Cl)cc2)n[nH]c1=O`, the growth inhibition in assay [1] is 8.5%; in assay [2] it was 3.05%; in assay [3] it was 16%; in assay [4] it was 8.05%; in assay [5], -4.4%; in assay [6], 13.1%.
For the compound `CC(O)c1ccc[cH-]1.CC(O)c1ccc[cH-]1.[Fe+2]` (stereo not given), the growth inhibition in assay [1] is -22%; in assay [2], 4%; in assay [3], -5.55%; in assay [4], -33.1%; in assay [5] it was 28.7%; in assay [6], 5.7%.
In the case of `Cc1ccc(C(=O)c2ccc([N+](=O)[O-])cc2)cc1`, the growth inhibition in assay [1] was -21.1%; in assay [2], -20.4%; in assay [3] it was -34.5%; in assay [4] it was -50%; in assay [5] it was 8.3%; in assay [6] it was -41.1%.
Take `O=C1NC(N/N=C\C(O)C(O)C(O)CO)=N/C1=C/c1ccccc1` (stereo not given): the growth inhibition in assay [1] is 16.4% and 33.9%; in assay [2] it was 18.7% and 29.6%; in assay [3], 3.75% and 32.5%; in assay [4] it was 16.8% and 16.1%; in assay [5], 12.2% and 32.3%; in assay [6], -9.35% and -5.7%.
Take `O=C1C(c2ccccc2)=C(c2ccccc2)C1(Cl)Cl`: the growth inhibition in assay [1] was -5.95%; in assay [2] it was -6.1%; in assay [3], 44.3%; in assay [4] it was 37.6%; in assay [5] it was 17.9%; in assay [6] it was 88.4% (active).
In the case of `CC(=O)C(CCC#N)(CCC#N)C(C)=O`, the growth inhibition is -18.6% in assay [1]; -24.6% in assay [2]; -4.8% in assay [3]; -5.95% in assay [4]; -1.45% in assay [5]; -16.1% in assay [6].
Turning to `COC1C(CO)OC(O)C(O)C1O` (stereo not given), the growth inhibition in assay [1] was -6.75%; in assay [2], 2.25%; in assay [3], -5.2%; in assay [4], -5.45%; in assay [5], -6.9%; in assay [6], 4%.
In the case of `O=[N+]([O-])c1ccc(CC(Cl)c2ccccc2)cc1` (stereo not given), the growth inhibition in assay [1] was 40.8%; in assay [2], 2.35%; in assay [3], 39.5%; in assay [4], -19.1%; in assay [5], 29.8%; in assay [6] it was 63%.
Take `COc1cc(C(=O)NO)ccc1O`: the growth inhibition in assay [1] is -0.15%; in assay [2], -12.6%; in assay [3] it was -15.1%; in assay [4], -1.95%; in assay [5] it was -6%; in assay [6], -1.4%.
